Experimental findings from PubChem BioAssay (Tox21) are described below.

The nature of experiment [1]: qHTS assay for small molecule agonists of the p53 signaling pathway (AID 651631; calls by dose curve; further: nearly all actives have a fitted effect of over 15% in size; further: potency means the concentration at half of the fitted maximal effect). The method, boiled down: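 HCT-116 cells carrying a beta-lactamase reporter under p53 response elements were dosed with compound for 16 h at 37 °C. LiveBLAzer B/G FRET substrate was then added for 2 h at room temperature, and fluorescence intensity was read to detect pathway agonism.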

The nature of experiment [2]: qHTS assay for small molecules that induce genotoxicity in human embryonic kidney cells expressing luciferase-tagged ATAD5 - cell viability (AID 651634; calls by dose curve; further: nearly all actives have a fitted effect of over 25% in size). The gist of the method:
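HEK293T ATAD5-luc cells, 2,000/well; compound 15.5 hr, 37C/5% CO2; CellTiter-Fluor 30 min, 37C; fluorescence read.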

A short description of experiment [3]: qHTS assay to test for compound auto fluorescence at 590 nm (red) in HepG2 cells (AID 720674). The gist of the method:
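Fluorescence at 590 nm emission following 540 nm excitation was recorded from HepG2 wells one hour after compound transfer, with DMSO-only wells as vehicle and Rose Bengal sodium equivalency as the scale.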
On the technique in general: qHTS replaces the single test concentration by a dilution series.

Experiment [4] can be described thus: qHTS assay to test for compound auto fluorescence at 535 nm (green) in HEK293 cells (AID 720680).
In experiment [5] the target is Glucocorticoid receptor (Homo sapiens) (UniProt P04150). Put plainly: qHTS assay to identify small molecule agonists of the glucocorticoid receptor (GR) signaling pathway (AID 720691; active means well fitted activation curve with a large enough effect in the signal ratio in the repeat runs, not every such curve was filed as active; the % refers to the signal ratio). The gist of the method:
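HeLa GR-bla reporter line; cells pre-incubated 4 h, compound in DMSO 18 h at 37 C; LiveBLAzer B/G FRET substrate 2 h RT; fluorescence intensity read-out.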

Experiment [6] can be described thus: qHTS assay to identify small molecule antagonists of the glucocorticoid receptor (GR) signaling pathway - cell viability counter screen (AID 720693). Further: nearly all actives have a fitted effect of over 55% in size. Further: potency means the concentration at half of the fitted maximal effect.
Experiment [7] is described as follows: qHTS assay for identifying genotoxic compounds that show differential cytotoxicity against isogenic chicken DT40 cell lines with known DNA damage response pathways - Rev3 mutant cell line (AID 743014). Further: nearly all actives have a fitted effect of over 55% in size. Further: potency means the concentration at half of the fitted maximal effect.
Experiment [8] in a line: qHTS assay for identifying genotoxic compounds that show differential cytotoxicity against isogenic chicken DT40 cell lines with known DNA damage response pathways - Rad54/Ku70 mutant cell line (AID 743015). Further: nearly all actives have a fitted effect of over 60% in size. Further: potency means the concentration at half of the fitted maximal effect.
Experiment [9] is described as follows: qHTS assay to identify small molecule antagonists of the thyroid receptor (TR) signaling pathway - cell viability counter screen (AID 743064). Further: nearly all actives have a fitted effect of over 50% in size. Further: potency means the concentration at half of the fitted maximal effect. The gist of the method: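 GH3.TRE-Luc rat pituitary cells dosed after 4 hr plating, co-stimulated with T3 at 1 nM final, incubated 23.5 h at 37 C. Viability measured in the same wells by CellTiter-Fluor fluorescence after 30 min further at 37 C.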

Experiment [10] deals with thyroid hormone receptor (rat, GH3 cells). The experiment can be described thus: qHTS assay to identify small molecule agonists of the thyroid receptor (TR) signaling pathway (AID 743066; calls by dose curve).
Experiment [11] has as its target Estrogen receptor (Homo sapiens) (UniProt P03372). Put plainly: qHTS assay to identify small molecule agonists of the estrogen receptor alpha (ER-alpha) signaling pathway (AID 743075; calls by dose curve;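 further: HEK293 GripTite cells with ER-alpha and UAS-driven beta-lactamase reporter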; further: potency means the concentration at half of the fitted maximal effect).
Experiment [12] can be described thus: qHTS assay to identify small molecule antagonists of the estrogen receptor alpha (ER-alpha) signaling pathway using the BG1 cell line (AID 743080; calls by dose curve; further: nearly all actives have a fitted effect of over 25% in size; further: potency means the concentration at half of the fitted maximal effect). The method, boiled down:
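Antagonist mode: compounds in DMSO were pinned onto BG1-Luc-4E2 cells alongside 17beta-estradiol agonist, incubated 21.5 h, and ERE-driven luciferase measured with ONE-Glo. Cytotoxicity was multiplexed using CellTiter-Fluor fluorescence.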

A short description of experiment [13]: qHTS assay to identify small molecule that activate the aryl hydrocarbon receptor (AhR) signaling pathway - cell viability counter screen (AID 743086). Further: nearly all actives have a fitted effect of over 45% in size. Further: potency means the concentration at half of the fitted maximal effect. The gist of the method:
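HepG2-AhR-luc (HG2L7.5c1) cells, 4000/well, treated 24 h at 37 C with compound; viability measured as CellTiter-Fluor fluorescence after 30 min in the same wells as the luciferase read.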

Experiment [14] has as its target Peroxisome proliferator-activated receptor gamma (Homo sapiens) (UniProt P37231). The experiment can be described thus: qHTS assay to identify small molecule agonists of the peroxisome proliferator-activated receptor gamma (PPARg) signaling pathway (AID 743094; active means well fitted activation curve with a large enough effect in the signal ratio in the repeat runs, not every such curve was filed as active; the % refers to the signal ratio). The method, boiled down:
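HEK293H PPARg-bla cells, 5 h settle at 37C/5% CO2; compound (DMSO) 17 h, 37C; B/G FRET substrate 1 h RT; fluorescence intensity read-out. qHTS format.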

Experiment [15] addresses Nuclear receptor subfamily 1 group I member 2 (Homo sapiens) (UniProt O75469). The experiment can be described thus: Human pregnane X receptor (PXR) activation by small molecules, qHTS assay (AID 1346985). Further: nearly all actives have a fitted effect of over 40% in size. The gist of the method:
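DPX-2 cells (HepG2 co-transfected with a PXR response element and a CYP3A4-promoter luciferase construct) were seeded at 2,000 per well, rested 5 hr at 37C, then exposed to DMSO-dissolved compounds for 24 hr. Activation was read as luciferase luminescence.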

Experiment [16] in a line: qHTS assay for small molecule disruptors of the mitochondrial membrane potential (AID 720635). Further: potency means the concentration at half of the fitted maximal effect. The gist of the method:
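HepG2 cells exposed to compound 1 hr at 37C, then Mito-MPS dye 30 min. Ratio read of aggregate (540/590 nm) versus monomer (490/535 nm) fluorescence.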

Experiment [17] can be described thus: qHTS assay for identifying genotoxic compounds that show differential cytotoxicity against isogenic chicken DT40 cell lines with known DNA damage response pathways - wild type cell line (AID 743012). Further: nearly all actives have a fitted effect of over 60% in size. Further: potency means the concentration at half of the fitted maximal effect. The method, boiled down:
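CellTiter-Glo luminescence readout of viability in wild type DT40 cells after 40 h compound exposure at 37 C/5% CO2; 300 cells/well; reagent incubated 30 min at room temperature before reading.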

The nature of experiment [18]: qHTS assay to identify small molecule antagonists of the thyroid receptor (TR) signaling pathway (AID 743065). Further: nearly all actives have a fitted effect of over 55% in size. Further: potency means the concentration at half of the fitted maximal effect. The method, boiled down: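 GH3.TRE-Luc rat pituitary cells (two TREs driving luciferase) were dosed with compound, then stimulated with 1 nM T3 (final) for 23.5 h at 37 C. ONE-Glo luminescence was the read-out, with CellTiter-Fluor fluorescence as the cytotoxicity counter-screen.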

Experiment [19] can be described thus: qHTS assay to test for compound auto fluorescence at 460 nm (blue) in HEK293 cells (AID 720678). The method, boiled down: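 Cells were seeded and left to adhere for 4-5 hr at 37C. Compounds were then pin-transferred. After an overnight incubation at 37C under 5% CO2, intrinsic fluorescence at 405/460 nm was measured and referenced to triamterene.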
Experiment [20] is described as follows: qHTS assay to test for compound auto fluorescence at 590 nm (red) in HEK293 cell free culture (AID 720683). The method, boiled down:
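Cell-free wells of DMEM with 10% FBS received compound, and intrinsic fluorescence was read at excitation/emission 540/590 nm. Values expressed as equivalence to Rose Bengal sodium.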

Molecules are shown by their SMILES. Several values for one entry are separate records, joined by “and”; a condition that tells them apart may be missing. Equal entries are not always repeated. Records with an inconclusive call do not appear. The source holds several records for some structures; these can differ, active in one and inactive in another. Activity calls are given as the source filed them. Unless noted, the call rests on the fitted dose curve; in most records, active means well fitted curve in the direction sought with a large enough effect in the repeat runs; inconclusive means weak or mixed curves; inactive means no such curve, though single readings can be large; an effect the other way counts as inactive or inconclusive.

Estrogen receptor (Homo sapiens), sequence (P03372 whole entry, looked up): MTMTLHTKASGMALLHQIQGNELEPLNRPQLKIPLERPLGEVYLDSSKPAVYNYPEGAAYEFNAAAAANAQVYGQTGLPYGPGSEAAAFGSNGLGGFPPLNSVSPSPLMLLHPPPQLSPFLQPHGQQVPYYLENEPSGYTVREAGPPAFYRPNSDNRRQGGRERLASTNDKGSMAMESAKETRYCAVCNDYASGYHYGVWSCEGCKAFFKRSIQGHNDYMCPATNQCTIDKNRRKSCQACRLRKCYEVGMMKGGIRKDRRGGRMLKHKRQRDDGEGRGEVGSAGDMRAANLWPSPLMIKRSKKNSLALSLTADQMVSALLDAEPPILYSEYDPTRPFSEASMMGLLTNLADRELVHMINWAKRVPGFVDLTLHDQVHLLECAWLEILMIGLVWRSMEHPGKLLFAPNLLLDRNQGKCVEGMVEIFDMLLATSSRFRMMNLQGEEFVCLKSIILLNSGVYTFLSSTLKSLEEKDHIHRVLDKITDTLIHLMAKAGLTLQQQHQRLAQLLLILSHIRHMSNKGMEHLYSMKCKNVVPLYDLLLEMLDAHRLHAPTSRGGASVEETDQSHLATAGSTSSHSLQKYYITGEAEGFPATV
Glucocorticoid receptor (Homo sapiens), sequence (P04150 whole entry, looked up): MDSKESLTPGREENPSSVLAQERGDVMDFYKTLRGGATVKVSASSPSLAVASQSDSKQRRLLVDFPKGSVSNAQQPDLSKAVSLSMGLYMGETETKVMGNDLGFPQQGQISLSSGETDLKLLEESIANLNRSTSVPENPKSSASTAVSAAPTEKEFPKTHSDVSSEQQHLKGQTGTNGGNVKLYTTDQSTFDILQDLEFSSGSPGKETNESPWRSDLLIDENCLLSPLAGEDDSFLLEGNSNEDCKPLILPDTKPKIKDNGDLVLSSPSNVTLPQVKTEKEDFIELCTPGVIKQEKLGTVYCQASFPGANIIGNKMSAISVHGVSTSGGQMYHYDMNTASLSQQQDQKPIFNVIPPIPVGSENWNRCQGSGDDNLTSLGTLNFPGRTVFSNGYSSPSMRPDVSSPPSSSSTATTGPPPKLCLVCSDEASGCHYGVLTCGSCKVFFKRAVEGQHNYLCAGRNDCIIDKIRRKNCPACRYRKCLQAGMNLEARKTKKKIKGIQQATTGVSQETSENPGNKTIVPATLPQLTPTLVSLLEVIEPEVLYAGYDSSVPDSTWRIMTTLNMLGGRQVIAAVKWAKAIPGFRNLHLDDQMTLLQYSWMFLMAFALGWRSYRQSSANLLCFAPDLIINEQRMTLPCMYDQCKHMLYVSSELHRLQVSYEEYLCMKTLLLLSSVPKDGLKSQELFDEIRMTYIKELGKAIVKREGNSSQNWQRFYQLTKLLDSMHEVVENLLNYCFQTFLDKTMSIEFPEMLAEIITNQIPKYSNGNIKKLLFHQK
Peroxisome proliferator-activated receptor gamma (Homo sapiens), sequence (P37231 whole entry, looked up): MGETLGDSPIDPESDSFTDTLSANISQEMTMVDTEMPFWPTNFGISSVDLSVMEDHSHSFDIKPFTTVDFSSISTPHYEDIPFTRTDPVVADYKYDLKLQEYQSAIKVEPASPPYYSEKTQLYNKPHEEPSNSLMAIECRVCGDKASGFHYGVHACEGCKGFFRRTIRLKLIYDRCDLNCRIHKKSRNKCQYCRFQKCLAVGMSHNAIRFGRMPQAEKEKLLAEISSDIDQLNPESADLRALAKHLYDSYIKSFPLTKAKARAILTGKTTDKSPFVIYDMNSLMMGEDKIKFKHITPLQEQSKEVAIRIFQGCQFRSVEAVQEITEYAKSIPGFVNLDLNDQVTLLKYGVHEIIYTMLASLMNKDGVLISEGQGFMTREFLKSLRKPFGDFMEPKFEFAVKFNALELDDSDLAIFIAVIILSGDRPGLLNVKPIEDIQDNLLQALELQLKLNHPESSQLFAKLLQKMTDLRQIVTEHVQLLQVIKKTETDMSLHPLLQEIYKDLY

For the compound `C[C@]12CC[C@H](OS(=O)(=O)O)CC1=CC[C@@H]1[C@@H]2CC[C@]2(C)C(=O)CC[C@@H]12`, the Potency result in [1], in experiment [2], in experiment [4], in experiment [5], in experiment [6] and in experiment [7] was “inactive” throughout. Further, the Potency result in [8], in [9], in [10], in [11], in experiment [12] and in [13] was “inactive” each time. Moreover, the Potency result in [14] and in [15] was “inactive” in each case. In experiment [3], the call was inactive.

Turning to `Cc1ccccc1-n1c(C)nc2ccccc2c1=O`, the Potency entry in experiment [1], in experiment [2], in [16], in experiment [5], in [18] and in experiment [10] was “inactive” throughout. For the same compound, the Potency entry in [11], in [12], in experiment [14] and in [15] was “inactive” each time. The outcome in experiment [3] was inactive. Further, the Potency in experiment [17] is 42800 nM (active); in experiment [7], 53900 nM (active); in experiment [8], 60400 nM (active); in [9], “inactive and 24.1 µM (active)”; in experiment [13], “inactive and 24.1 µM (active)”.

In the case of `COC(COC(N)=O)C1=C(N2CC2)C(=O)C(C)=C(N2CC2)C1=O` (stereo not given), the Potency in experiment [1] was 298 nM (active); in experiment [6], 1900 nM (active); in experiment [17] it was 4.2 nM (active); in experiment [8], 4.7 nM (active); in experiment [9], 841 nM (active); in experiment [18], 168 nM (active). The Potency in experiment [12] is 531 nM (active). In addition, the Potency result in [16], in experiment [19], in experiment [4], in experiment [5], in experiment [11] and in experiment [15] was “inactive” throughout. The compound was classed as inactive in experiment [3] and in experiment [20].

`COC([CH2][Hg])CNC(=O)c1ccccc1OCC(=O)O` (stereo not given): the Potency entry in experiment [16], in experiment [19], in experiment [4], in experiment [5], in experiment [6] and in [9] was “inactive” each time. Besides, the Potency entry in [11], in experiment [12], in experiment [13] and in experiment [15] was “inactive” throughout. Besides, the result in experiment [3] and in experiment [20] was inactive. The Potency was 1680 nM (active) in experiment [17] and 2980 nM (active) in experiment [8].

For the compound `C#CC(C)(O)CC` (stereo not given), the Potency result in experiment [1], in experiment [2], in [4], in experiment [5], in [6] and in experiment [17] was “inactive” in each case. The Potency result in experiment [7], in experiment [8], in experiment [18], in experiment [10], in experiment [11] and in experiment [12] was “inactive” throughout. Moreover, the Potency entry in [13], in [14] and in experiment [15] was “inactive” each time. In addition, in experiment [20], the compound was classed as inactive.

Take `NCC[C@H](O)C(=O)N[C@@H]1C[C@H](N)[C@@H](O[C@H]2O[C@H](CN)[C@@H](O)[C@H](O)[C@H]2N)[C@H](O[C@@H]2O[C@H](CO)[C@@H](O)[C@H]2O)[C@H]1O`: the Potency entry in [2], in experiment [19], in experiment [4], in [6], in experiment [17] and in experiment [7] was “inactive” in each case. For the same compound, the Potency result in experiment [8], in experiment [9], in [18], in [10], in experiment [11] and in [12] was “inactive” each time. Moreover, the Potency entry in [13], in [14] and in experiment [15] was “inactive” throughout.

Regarding `CCC1C(C)=NN=C(c2ccc(OC)c(OC)c2)c2cc(OC)c(OC)cc21` (stereo not given), the Potency entry in experiment [1], in [2], in experiment [19], in [4], in [17] and in experiment [8] was “inactive” in each case. Further, the Potency entry in experiment [9], in [18], in [10], in experiment [11], in [12] and in experiment [14] was “inactive” each time. The compound was classed as inactive in experiment [3] and in [20].

In the case of `CC(=O)[C@H]1CC[C@H]2[C@@H]3CC[C@@H]4C[C@H](O)CC[C@]4(C)[C@H]3CC[C@]12C`, the Potency entry in experiment [1], in experiment [2], in experiment [19], in experiment [5], in [6] and in [17] was “inactive” throughout. In addition, the Potency entry in experiment [8], in [10], in experiment [13], in experiment [14] and in experiment [15] was “inactive” in each case. Further, the compound was classed as inactive in experiment [3] and in [20]. Moreover, the values for the Potency in [18] and in experiment [11] were 13300 nM (active) and 26800 nM [activator] (active), respectively.

Consider `CCC(N)Cc1c[nH]c2ccccc12` (stereo not given), for which the Potency entry in [1], in [19], in [4], in experiment [6], in experiment [7] and in experiment [9] was “inactive” each time. Besides, the Potency result in [18], in [10], in [12], in [13], in experiment [14] and in [15] was “inactive” each time. Moreover, the Potency in experiment [16] was 21100 nM (active); in [17] it was “inactive and 68.8 µM (active)”. Also, the compound was called inactive in [3].
